Experimental findings from PMC11006913 are described below.

Changes are numbered by the printed parent chain.

Common to all, as to experiment: PBM; 200 nM protein, PBS
Details in all cases: dsDNA, one strand shown

Test [1] concerns the target HOXA7 (Homo sapiens, UniProt P31268 116-202).
The target of test [2] is T1, PAX4 (Homo sapiens, UniProt O43316 9-242, R200K).
T1 sequence: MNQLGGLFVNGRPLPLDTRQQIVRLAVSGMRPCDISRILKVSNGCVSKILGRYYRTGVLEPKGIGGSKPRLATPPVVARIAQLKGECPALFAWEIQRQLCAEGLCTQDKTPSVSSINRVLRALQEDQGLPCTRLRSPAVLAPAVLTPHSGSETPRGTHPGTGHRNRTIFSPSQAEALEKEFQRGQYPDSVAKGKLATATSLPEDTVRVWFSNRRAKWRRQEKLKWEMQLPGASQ

Test [3] concerns the target T2, PAX4 (Homo sapiens, UniProt O43316 9-242).
T2 sequence: T1 sequence with K192R

Test [4] deals with MSX2 (Homo sapiens, UniProt P35548 130-214, R199I).
The target in test [5] is ALX1 (Homo sapiens, UniProt Q15699 118-204, L144V).
Test [6] deals with T3, PAX4 (Homo sapiens, UniProt O43316 9-242, R200Q).
T3 sequence: T1 sequence with K192Q

Test [7] has as its target ALX1 (Homo sapiens, UniProt Q15699 118-204, L144R).
The target of test [8] is T4, PAX4 (Homo sapiens, UniProt O43316 9-242, F177V).
T4 sequence: T1 sequence with F169V, K192R

The target of test [9] is MSX2 (Homo sapiens, UniProt P35548 130-214).
The target of test [10] is T5, PAX4 (Homo sapiens, UniProt O43316 9-242, F177Y).
T5 sequence: T1 sequence with F169Y, K192R

For test [11], the target named is VAX1 (Homo sapiens, UniProt Q5SQQ9 86-172).
The target in test [12] is MSX2 (Homo sapiens, UniProt P35548 130-214, F161Y).
Test [13] addresses VAX1 (Homo sapiens, UniProt Q5SQQ9 86-172, T142I).
The target in test [14] is T6, PAX4 (Homo sapiens, UniProt O43316 9-242, R227W).
T6 sequence: T1 sequence with K192R, R219W

The target in test [15] is HOXA7 (Homo sapiens, UniProt P31268 116-202, W177C).
In test [16] the target is ALX1 (Homo sapiens, UniProt Q15699 118-204).
Test [17] addresses VAX1 (Homo sapiens, UniProt Q5SQQ9 86-172, K157R).
Test [18] concerns the target HOXA2 (Homo sapiens, UniProt O43364 129-215, R185T).
The target of test [19] is HOXA2 (Homo sapiens, UniProt O43364 129-215, R185K).
In test [20] the target is HOXA2 (Homo sapiens, UniProt O43364 129-215, Y150S).
The target of test [21] is HOXA2 (Homo sapiens, UniProt O43364 129-215).
The target of another test is T7, NKX2-6 (Homo sapiens, UniProt A6NCS4 118-204, R150C).
T7 sequence: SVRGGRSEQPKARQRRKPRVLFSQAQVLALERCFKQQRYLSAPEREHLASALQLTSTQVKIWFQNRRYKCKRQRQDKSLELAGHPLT

Test [22] has as its target PROP1 (Homo sapiens, UniProt O75360 56-141).
In test [23] the target is PROP1 (Homo sapiens, UniProt O75360 56-141, R99H).
Test [24] concerns the target PROP1 (Homo sapiens, UniProt O75360 56-141, F88S).

MSX2 (Homo sapiens, UniProt P35548 130-214), sequence (P35548 130-214): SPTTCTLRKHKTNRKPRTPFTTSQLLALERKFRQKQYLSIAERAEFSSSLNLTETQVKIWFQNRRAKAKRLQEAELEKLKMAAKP
HOXA7 (Homo sapiens, UniProt P31268 116-202, W177C), sequence (P31268 116-202 W177C): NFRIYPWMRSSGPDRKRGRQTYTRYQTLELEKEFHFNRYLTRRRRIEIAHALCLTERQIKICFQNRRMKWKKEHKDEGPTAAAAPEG
MSX2 (Homo sapiens, UniProt P35548 130-214, R199I), sequence (P35548 130-214 R199I): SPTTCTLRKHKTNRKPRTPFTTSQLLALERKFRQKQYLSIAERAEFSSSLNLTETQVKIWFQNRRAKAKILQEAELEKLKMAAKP
MSX2 (Homo sapiens, UniProt P35548 130-214, F161Y), sequence (P35548 130-214 F161Y): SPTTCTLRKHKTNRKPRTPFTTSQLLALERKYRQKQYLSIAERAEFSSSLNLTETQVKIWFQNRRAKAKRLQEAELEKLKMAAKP
HOXA7 (Homo sapiens, UniProt P31268 116-202), sequence (P31268 116-202): as the sequence (P31268 116-202 W177C) above, with C62W counted along it
HOXA2 (Homo sapiens, UniProt O43364 129-215), sequence (O43364 129-215): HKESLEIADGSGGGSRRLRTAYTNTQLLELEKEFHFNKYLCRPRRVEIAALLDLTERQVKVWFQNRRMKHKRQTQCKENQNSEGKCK
HOXA2 (Homo sapiens, UniProt O43364 129-215, R185K), sequence (O43364 129-215 R185K): as the sequence (O43364 129-215) above, with R57K counted along it
HOXA2 (Homo sapiens, UniProt O43364 129-215, Y150S), sequence (O43364 129-215 Y150S): as the sequence (O43364 129-215) above, with Y22S counted along it
HOXA2 (Homo sapiens, UniProt O43364 129-215, R185T), sequence (O43364 129-215 R185T): as the sequence (O43364 129-215) above, with R57T counted along it
PROP1 (Homo sapiens, UniProt O75360 56-141, F88S), sequence (O75360 56-141 F88S): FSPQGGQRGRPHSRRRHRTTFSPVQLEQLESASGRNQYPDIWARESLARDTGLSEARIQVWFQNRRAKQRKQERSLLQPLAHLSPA
ALX1 (Homo sapiens, UniProt Q15699 118-204), sequence (Q15699 118-204): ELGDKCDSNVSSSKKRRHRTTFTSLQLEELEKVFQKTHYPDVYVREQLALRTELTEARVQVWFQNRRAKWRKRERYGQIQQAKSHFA
ALX1 (Homo sapiens, UniProt Q15699 118-204, L144R), sequence (Q15699 118-204 L144R): as the sequence (Q15699 118-204) above, with L27R counted along it
VAX1 (Homo sapiens, UniProt Q5SQQ9 86-172), sequence (Q5SQQ9 86-172): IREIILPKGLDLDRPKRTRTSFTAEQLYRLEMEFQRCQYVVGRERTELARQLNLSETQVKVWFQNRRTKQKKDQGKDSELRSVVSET
ALX1 (Homo sapiens, UniProt Q15699 118-204, L144V), sequence (Q15699 118-204 L144V): as the sequence (Q15699 118-204) above, with L27V counted along it
PROP1 (Homo sapiens, UniProt O75360 56-141, R99H), sequence (O75360 56-141 R99H): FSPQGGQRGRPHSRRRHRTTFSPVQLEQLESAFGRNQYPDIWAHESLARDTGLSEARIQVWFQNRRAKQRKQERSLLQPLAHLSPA
PROP1 (Homo sapiens, UniProt O75360 56-141), sequence (O75360 56-141): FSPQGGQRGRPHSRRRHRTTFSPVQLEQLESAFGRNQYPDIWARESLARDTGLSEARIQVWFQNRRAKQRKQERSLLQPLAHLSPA
VAX1 (Homo sapiens, UniProt Q5SQQ9 86-172, K157R), sequence (Q5SQQ9 86-172 K157R): as the sequence (Q5SQQ9 86-172) above, with K72R counted along it
VAX1 (Homo sapiens, UniProt Q5SQQ9 86-172, T142I), sequence (Q5SQQ9 86-172 T142I): as the sequence (Q5SQQ9 86-172) above, with T57I counted along it

With CCTGGTCC, the binding signal with HOXA7 [1] was 8.3 upbm affinity estimate (log intensity, higher = more binding, comparable within an allelic series); with PAX4 [2], 9.07 upbm affinity estimate (log intensity, higher = more binding, comparable within an allelic series); in the test with PAX4 [3] it was 9.15 upbm affinity estimate (log intensity, higher = more binding, comparable within an allelic series); with MSX2 [4], 9.44 upbm affinity estimate (log intensity, higher = more binding, comparable within an allelic series); with ALX1 [5], 6.39 upbm affinity estimate (log intensity, higher = more binding, comparable within an allelic series); in the test with PAX4 [6] it was 9.31 upbm affinity estimate (log intensity, higher = more binding, comparable within an allelic series). Moreover, the binding signal was 6.31 upbm affinity estimate (log intensity, higher = more binding, comparable within an allelic series) in the test with ALX1 [7]; 9.26 upbm affinity estimate (log intensity, higher = more binding, comparable within an allelic series) with PAX4 [8]; 9.47 upbm affinity estimate (log intensity, higher = more binding, comparable within an allelic series) with MSX2 [9]; 9.15 upbm affinity estimate (log intensity, higher = more binding, comparable within an allelic series) with PAX4 [10]; 7.22 upbm affinity estimate (log intensity, higher = more binding, comparable within an allelic series) with VAX1 [11]; 9.52 upbm affinity estimate (log intensity, higher = more binding, comparable within an allelic series) in the test with MSX2 [12]. Also, the binding signal is 7.32 upbm affinity estimate (log intensity, higher = more binding, comparable within an allelic series) with VAX1 [13]; 9.31 upbm affinity estimate (log intensity, higher = more binding, comparable within an allelic series) with PAX4 [14]; 8.35 upbm affinity estimate (log intensity, higher = more binding, comparable within an allelic series) with HOXA7 [15]; 6.34 upbm affinity estimate (log intensity, higher = more binding, comparable within an allelic series) in the test with ALX1 [16]; 7.26 upbm affinity estimate (log intensity, higher = more binding, comparable within an allelic series) in the test with VAX1 [17].
Take AATAACAT: the binding signal in the test with HOXA7 [1] is 10.1 upbm affinity estimate (log intensity, higher = more binding, comparable within an allelic series); with HOXA2 [18], 9.56 upbm affinity estimate (log intensity, higher = more binding, comparable within an allelic series); with HOXA2 [19] it was 11.6 upbm affinity estimate (log intensity, higher = more binding, comparable within an allelic series); with HOXA2 [20], 10.9 upbm affinity estimate (log intensity, higher = more binding, comparable within an allelic series); with HOXA7 [15], 8.98 upbm affinity estimate (log intensity, higher = more binding, comparable within an allelic series); in the test with HOXA2 [21] it was 9.63 upbm affinity estimate (log intensity, higher = more binding, comparable within an allelic series).
Regarding ATATTAGA, the binding signal was 9.95 upbm affinity estimate (log intensity, higher = more binding, comparable within an allelic series) with HOXA7 [1]; 11.1 upbm affinity estimate (log intensity, higher = more binding, comparable within an allelic series) in the test with MSX2 [4]; 11.8 upbm affinity estimate (log intensity, higher = more binding, comparable within an allelic series) with MSX2 [9]; 11.5 upbm affinity estimate (log intensity, higher = more binding, comparable within an allelic series) with MSX2 [12]; 8.88 upbm affinity estimate (log intensity, higher = more binding, comparable within an allelic series) with HOXA7 [15].
For CCAGCTGG, the binding signal in the test with HOXA7 [1] was 8.23 upbm affinity estimate (log intensity, higher = more binding, comparable within an allelic series); with HOXA2 [18], 7.34 upbm affinity estimate (log intensity, higher = more binding, comparable within an allelic series); in the test with NKX2-6, 9.68 upbm affinity estimate (log intensity, higher = more binding, comparable within an allelic series); with HOXA2 [19], 10.4 upbm affinity estimate (log intensity, higher = more binding, comparable within an allelic series); with HOXA2 [20] it was 10.5 upbm affinity estimate (log intensity, higher = more binding, comparable within an allelic series); with HOXA7 [15], 8.36 upbm affinity estimate (log intensity, higher = more binding, comparable within an allelic series). Further, in the test with HOXA2 [21], the binding signal is 7.34 upbm affinity estimate (log intensity, higher = more binding, comparable within an allelic series).
For the sequence AGCTTTCC, the binding signal with HOXA7 [1] was 8.42 upbm affinity estimate (log intensity, higher = more binding, comparable within an allelic series); with PROP1 [22], 6.7 upbm affinity estimate (log intensity, higher = more binding, comparable within an allelic series); with PROP1 [23] it was 6.84 upbm affinity estimate (log intensity, higher = more binding, comparable within an allelic series); with PROP1 [24], 7.01 upbm affinity estimate (log intensity, higher = more binding, comparable within an allelic series); with HOXA7 [15], 8.43 upbm affinity estimate (log intensity, higher = more binding, comparable within an allelic series).
AAATTGCC: the binding signal with HOXA7 [1] is 10.3 upbm affinity estimate (log intensity, higher = more binding, comparable within an allelic series); with HOXA7 [15], 8.7 upbm affinity estimate (log intensity, higher = more binding, comparable within an allelic series).
Regarding CGGTGTCC, the binding signal in the test with HOXA7 [1] is 8.41 upbm affinity estimate (log intensity, higher = more binding, comparable within an allelic series); with MSX2 [4], 9.36 upbm affinity estimate (log intensity, higher = more binding, comparable within an allelic series); with MSX2 [9], 9.29 upbm affinity estimate (log intensity, higher = more binding, comparable within an allelic series); with MSX2 [12], 9.3 upbm affinity estimate (log intensity, higher = more binding, comparable within an allelic series); with HOXA7 [15] it was 8.4 upbm affinity estimate (log intensity, higher = more binding, comparable within an allelic series).
